Assay outcomes (PubChem BioAssay)
CRFBP-R2 agonist = agonists of CRF-BP/CRF-R2 complex, primary screen, cell-based, HEK293, calcium dye fluorescence, uHTS; CRF-binding protein / CRF receptor 2 complex (human); calcium dye fluorescence (FLIPR); percent of saturating CRF peptide response; activation, % at 13.2 µM; actives 0.46% (n = 350,000);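 active = activation of at least 50%, plus an integration ratio under a set limit after plate pattern correction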
CRFBP-R2 block = antagonists of CRF-BP/CRF-R2 complex, primary screen, cell-based, HEK293, calcium dye fluorescence, uHTS. CRF-induced calcium fluorescence. inhibition, % at 11.8 µM. actives 0.59% (n = 350,000). AID 588475, 2011;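 active = inhibition of the ligand-induced calcium signal above about 50% at the single tested concentration, limit read from the data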
V-ATPase pHluor = regulators of yeast V-ATPase proton pumping, primary screen, pHLuorin cytosolic pH fluorescence | S. cerevisiae | response, % at 10 µM | actives 0.37% (n = 350,000); in the data active = response mostly above about 7.3%, no sharp cut-off; inactive = mostly below about 5.4%; also: actives read high
NTR1 ag = agonists of human NTR1, primary screen, imaging, U2OS cells, beta-arrestin-GFP, high content; NTR1-U2OS beta-arrestin-GFP spot imaging, agonist mode; activation, % at 20 µM; actives 0.17% (n = 330,000);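 active = activation at or above 40% of the spot to cytoplasm intensity ratio, with at least 20 cells analyzed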
Target sequence (P30989 whole entry, looked up): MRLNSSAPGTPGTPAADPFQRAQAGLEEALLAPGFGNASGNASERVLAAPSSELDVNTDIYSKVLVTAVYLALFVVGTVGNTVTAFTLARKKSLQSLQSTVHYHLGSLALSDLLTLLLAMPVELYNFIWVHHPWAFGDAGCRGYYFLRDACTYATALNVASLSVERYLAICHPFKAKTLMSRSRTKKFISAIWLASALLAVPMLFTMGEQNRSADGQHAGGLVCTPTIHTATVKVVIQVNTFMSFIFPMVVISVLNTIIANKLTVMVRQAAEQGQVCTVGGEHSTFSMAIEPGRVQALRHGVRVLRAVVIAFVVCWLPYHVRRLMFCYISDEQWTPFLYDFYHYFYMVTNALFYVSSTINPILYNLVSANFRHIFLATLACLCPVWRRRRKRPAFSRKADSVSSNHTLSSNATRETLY
Numbers stand for hits; i = inactive; nt = not tested or not shown. Compounds with a hit are over-represented: about 1.5% of the library has one in this group of screens.

SMILES | CRFBP-R2 agonist | CRFBP-R2 block | V-ATPase pHluor | NTR1 ag
Cc1ccc(-c2cc(C(=O)Nc3ccc(S(=O)(=O)Nc4ncccn4)cc3)[nH]n2)c(O)c1C | i | i | i | i
O=c1c2ccccc2sn1-c1ccc(F)cc1 | i | i | i | i
COc1cc(C=O)ccc1OCCOCCOc1ccc(Cl)cc1Cl | i | 69.0 | i | i
S=C(Nc1ccc(Cl)cc1)c1nc2ccccc2s1 | i | i | i | i
CCOc1ccc(N=C2NC(=O)S/C2=C\c2ccc(Cl)cc2)cc1 | i | i | i | i
O=c1cc(Cc2ccc([N+](=O)[O-])cc2)[nH]c(=O)[nH]1 | i | 57 | i | nt
COC(=O)CSC1=C(C#N)C(c2ccc(C)o2)CC(=O)N1 (stereo unspecified) | i | i | i | i
CC(C)NC(=S)NC(=O)c1ccc(-c2ccccc2)cc1 | 72 | i | i | i
Cc1noc(C(F)(F)F)c1C(=O)NNC(=O)c1cccc(C(F)(F)F)c1 | i | 114 | i | i
Cc1cc(C)n2nc(-c3sccc3-n3cccc3)cc2n1 | i | i | i | i
COc1ccc(/C(O)=C2/C(=O)C(=O)N(CCN(C)C)C2c2cccnc2)cc1C (stereo unspecified) | 94.3 | i | i | i
COc1ccc(N2CCN(C(=O)c3cccnc3)CC2)c([N+](=O)[O-])c1 | i | i | i | i
CC1=Nn2c(nnc2-c2ccccc2F)SC1 | i | i | 15.4 | i
COc1ccc2nc(NC(=O)Nc3ccccc3)sc2c1 | i | i | i | i
Cc1ccc(N=Cc2sc(O)c3ccccc23)cc1 | 59 | i | i | i
c1ccc(-c2nnc(-c3ccccc3)o2)cc1 | i | i | i | i
COc1cc(C=O)ccc1OCCOCCOc1ccc(Cl)cc1 | i | i | i | i
C[C@H](CO)N1C[C@H](C)[C@@H](CN(C)S(=O)(=O)c2cccs2)Oc2ccc(NS(=O)(=O)c3ccc(F)cc3)cc2C1=O | i | i | i | i
COc1ccc(C)cc1NCc1cccc(OC)c1OC | i | 78 | i | i
O=C(c1ccc([N+](=O)[O-])cc1)N(Cc1ccc(Br)cc1)N1C(=O)CCCC1=O | 59 | i | i | i
O=C1NC(=S)SC1=Cc1ccc2c(c1)OCO2 | i | i | i | nt
O=C(c1ccc([N+](=O)[O-])cc1)N(Cc1ccccc1)Cc1ccccc1 | i | 68 | i | nt
COc1cc(OC)c(C(=O)N(CCc2ccccc2)Cc2ccccc2)cc1OC | i | i | i | i
N#Cc1cccc(NC(=O)Nc2cccs2)c1 | i | 107.9 | i | i
COc1ccc(/C=C/C(=O)NCCSCc2ccco2)cc1OC | i | 66 | i | i
SMILES | CRFBP-R2 agonist | CRFBP-R2 block | V-ATPase pHluor | NTR1 ag
O=C(COc1ccc2ccccc2c1)Nc1cccc(C(=O)Nc2ccccc2C(=O)O)c1 | i | 59 | i | i
CN(/N=C/c1ccc(-c2ccc([N+](=O)[O-])cc2)o1)c1ccccc1 | 79 | i | i | i
Cc1cc(S(=O)(=O)Nc2ccc(C(=O)NCC3(N4CCCCC4)CCCCC3)cc2)ccc1F | i | i | i | i
CCCCC(=O)Nc1nnc(CCc2ccccc2)s1 | i | i | i | i
CCOc1ccc(C(=O)c2cccs2)cc1 | i | 51 | i | i
O=C(NNC(=O)c1ccc[nH]1)c1cccc(C(F)(F)F)c1 | i | i | i | i
CCN1CCN(S(=O)(=O)c2ccc(OC)c(NC(=O)c3ccccc3F)c2)CC1 | i | i | i | i
CCOc1ccc(CNC(=O)CCC(=O)N2Cc3cccc(OC)c3Oc3ncccc32)cc1 | i | 52.1 | i | i
CCCCC(C(=O)O)C(C)CC(=O)Nc1nncs1 (stereo unspecified) | i | 77 | i | i
C/C(=N\NC(=O)c1ccc(NS(=O)(=O)c2cccs2)cc1)c1ccccc1 | i | 58.2 | i | i
Cc1ccccc1N1CCN(C(=O)c2cc(C3CC3)nn2-c2ccccc2)CC1 | i | i | i | i
COc1ccnc(CSC(N)=Nc2ccc(F)cc2)c1 | i | 86.4 | i | i
CC(NC(=O)c1ccccc1)C(=O)NNC(=O)c1ccccc1Cl (stereo unspecified) | i | i | i | i
CCCCOc1cccc(C(=O)N(Cc2ccccc2)C2CCS(=O)(=O)C2)c1 (stereo unspecified) | i | i | i | i
CCCn1c(N2CCC(Cc3ccccc3)CC2)nc2c1c(=O)[nH]c(=O)n2C | i | i | i | i
O=C1CCC(C(=O)Nc2ccccc2N2CCOCC2)=NN1 | i | 67 | i | i
